Source: PubChem BioAssay (NCATS)
Several values for one entry are separate records, joined by “and”; a condition that tells them apart may be missing. Identical values can stand only once. Records with an inconclusive call do not appear. The source holds several records for some structures; these can differ, active in one and inactive in another. Activity calls are given as the source filed them. Unless noted, calls come from the whole dose curve; as a rule, active = well fitted curve in either direction with a large enough effect (not every such curve was filed as active); inconclusive = small, poorly fitted or top-dose-only effect, or another doubt; inactive = flat fitted curve, though single readings scatter.

Experiments:
[1] = AP1 Signaling Pathway (AID 357); conditions: ME-180 AP-1-bla reporter, EGF-induced, beta-lactamase ratio, 5 h; at 38 µM (top of the series) unless noted; note: % is set by controls: 0 for no effect and ±100 for the full control effect
Method in brief: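 AP-1-bla ME-180 cells with beta-lactamase reporter under AP-1 response element, stimulated with EC50 EGF; compounds titrated, 5 hours at 37 degrees Celsius. CCF4 read at 460/530 nm ratio; positive and negative modulators judged by AC50.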

[2] = molecular target: Cytochrome P450 1A2 (Homo sapiens) (UniProt P05177); assay: p450-cyp1a2 (AID 410; calls by dose curve; note: potency is the fitted concentration of half-maximal effect;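 for activity change, negative = inhibition: -100% = full effect of reference inhibitor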)
Cytochrome P450 1A2 (Homo sapiens), sequence (P05177 whole entry, looked up): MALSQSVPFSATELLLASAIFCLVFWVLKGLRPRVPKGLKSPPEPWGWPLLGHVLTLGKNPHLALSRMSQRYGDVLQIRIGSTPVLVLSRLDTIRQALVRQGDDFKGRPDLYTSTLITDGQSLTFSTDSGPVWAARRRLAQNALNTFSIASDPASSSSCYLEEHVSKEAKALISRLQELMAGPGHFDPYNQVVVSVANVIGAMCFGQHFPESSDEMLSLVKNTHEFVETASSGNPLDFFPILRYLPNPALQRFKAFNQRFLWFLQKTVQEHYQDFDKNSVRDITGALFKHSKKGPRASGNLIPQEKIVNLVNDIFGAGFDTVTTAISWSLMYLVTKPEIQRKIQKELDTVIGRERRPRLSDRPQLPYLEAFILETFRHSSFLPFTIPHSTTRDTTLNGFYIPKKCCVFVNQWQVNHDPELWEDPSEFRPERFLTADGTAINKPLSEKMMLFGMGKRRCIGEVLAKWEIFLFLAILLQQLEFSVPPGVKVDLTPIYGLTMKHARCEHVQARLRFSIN
Method in brief: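 20nM CYP1A2, 100uM Luciferin-ME (=Km), 100mM KPO4; cpd 10 min RT; +NADPH regen, 60 min RT; stop/detect 20 min; luminescence. Normalized to furafylline 57 uM = full inhibition.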

[3] = NFAT Signaling Pathway (AID 444); conditions: Jurkat NFAT-bla M1, carbachol, beta-lactamase ratio, 5 h; at 38 µM (top of the series) unless noted;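 note: carbachol stimulus at about its EC50 of 1 µM final; % is set by controls: 0 for no effect and ±100 for the full control effect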
Method in brief: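 Jurkat cells with NFAT-driven β-lactamase reporter and co-expressed M1 receptor, stimulated with carbachol (final 1 uM, ~EC50), compound titration, 5 h at 37 °C. CCF4 loaded 1 h at RT; 460/530 nm ratio gave %activity and AC50.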

[4] = Stat Signaling Pathway (AID 446); conditions: ME-180 (cervical carcinoma) SIE beta-lactamase reporter, IL-6 stimulated, 5 h; at 38 µM (top of the series) unless noted;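 note: ME-180 cervical cancer cells given 40 pM IL-6 alongside compound; SIE-controlled beta-lactamase reporter measured as 460/530 nm FRET emission ratio; % is set by controls: 0 for no effect and ±100 for the full control effect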
Method in brief: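 FRET read-out (405 nm excitation, 460/530 nm emission) of a beta-lactamase reporter under a STAT-inducible element in ME-180 cervical carcinoma cells. Cells with compound receive 40 pM IL-6 for 5 h. Values are normalised to AC90 stimulation and AC90 JAK-inhibitor controls.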

[5] = molecular target: Glucocorticoid receptor (Homo sapiens) (UniProt P04150); assay: GR-GFP Redistribution (AID 450;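 active = compounds whose dose series gives a full or clear partial fitted curve of increased nuclear translocation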; note: potency is the fitted concentration of half-maximal effect); conditions: U2OS GR-GFP nuclear translocation, laser cytometry, 2 h
Glucocorticoid receptor (Homo sapiens), sequence (P04150 whole entry, looked up, the tested form may be a part): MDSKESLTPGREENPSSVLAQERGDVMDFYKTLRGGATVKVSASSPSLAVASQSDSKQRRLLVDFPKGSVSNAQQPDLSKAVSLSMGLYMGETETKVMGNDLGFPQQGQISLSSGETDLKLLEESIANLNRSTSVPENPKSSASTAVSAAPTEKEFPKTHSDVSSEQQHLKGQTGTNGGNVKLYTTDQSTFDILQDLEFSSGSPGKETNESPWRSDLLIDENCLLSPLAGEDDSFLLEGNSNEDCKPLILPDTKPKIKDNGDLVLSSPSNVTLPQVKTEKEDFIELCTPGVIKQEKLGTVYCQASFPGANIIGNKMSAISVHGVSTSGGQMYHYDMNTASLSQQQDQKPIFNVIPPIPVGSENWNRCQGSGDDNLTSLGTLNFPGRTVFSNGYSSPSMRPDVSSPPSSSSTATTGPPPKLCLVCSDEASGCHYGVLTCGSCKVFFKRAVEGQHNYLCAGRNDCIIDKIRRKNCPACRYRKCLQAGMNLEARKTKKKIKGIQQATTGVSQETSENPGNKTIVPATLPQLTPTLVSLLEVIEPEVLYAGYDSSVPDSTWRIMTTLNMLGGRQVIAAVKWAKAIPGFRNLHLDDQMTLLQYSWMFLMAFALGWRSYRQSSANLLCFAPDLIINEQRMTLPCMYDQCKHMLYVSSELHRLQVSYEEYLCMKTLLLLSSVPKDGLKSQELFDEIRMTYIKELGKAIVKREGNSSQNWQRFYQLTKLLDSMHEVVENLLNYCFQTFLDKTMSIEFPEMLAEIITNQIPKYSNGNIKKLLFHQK

[6] = molecular target: Glucocorticoid receptor (Homo sapiens) (UniProt P04150); assay: GR-EFC Redistribution (AID 451; calls by dose curve; note: potency is the fitted concentration of half-maximal effect); conditions: CHO-K1 GR-EFC translocation, beta-gal luminescence, 2 h
Method in brief: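 CHO-K1 cells expressing nuclear EA and GR-ED fragments of b-gal; compounds titrated up to 46 uM final, 2 h at 37 C. GR nuclear translocation read as complemented b-gal luminescence after 1 h RT detection.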

[7] = molecular target: Mitogen-activated protein kinase 10 (Mus musculus) (UniProt Q61831); assay: JNK3 AlphaScreen Assay (AID 530);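 note: kinase came from lysate of stimulated human HepG2 cells; signal reports phosphorylation of biotinylated GST-cJun 1-79 at Ser73 with 10 µM ATP; % is set by controls: 0 for no effect and ±100 for the full control effect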
Method in brief: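 HepG2 lysate (IL-1b/TNFa pre-activated) + biotin-GST-cJun 1-79 + anti-pSer73 cJun; cpd titration, 15 min RT; ATP 10 uM start; Tris pH 7.6, MgCl2, DTT, vanadate; beads in EDTA buffer; AlphaScreen.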

N#CC(C#N)=C(N)/C(C#N)=C/c1ccc(O)cc1
active: Potency [2] 3.98 µM
inactive: activity change, negative = inhibition [1] -3.7% | activity change, negative = inhibition [3] 3.6% | activity, negative = inhibition [4] 5.06% | Potency [5] > 46 µM | Potency [6] > 46 µM | outcome [7]

Nc1ncnc2c1ncn2C1CCCC1
inactive: activity change, negative = inhibition [1] -12.9% | activity change, negative = inhibition [3] 11.8% | activity, negative = inhibition [4] 8.7% | Potency [5] > 46 µM | Potency [6] > 46 µM | outcome [7]
active: Potency [2] 20 µM

N#C/C(=C\c1ccc(O)c(O)c1)C(=O)NCCCNC(=O)/C(C#N)=C/c1ccc(O)c(O)c1
inactive: activity change, negative = inhibition [1] -12.1% | Potency [2] | activity change, negative = inhibition [3] 7.05% | activity, negative = inhibition [4] -7.91% | Potency [6] > 46 µM

Cc1nc2c(OCc3ccccc3)cccn2c1CC#N
active: Potency [2] 2 µM and 398 nM
inactive: activity change, negative = inhibition [1] -13% | activity change, negative = inhibition [3] 4.14% | activity, negative = inhibition [4] -13.9% | Potency [5] > 46 µM | Potency [6] > 46 µM | outcome [7]

c1ccc2nc(C3=NCCN3)ccc2c1
active: Potency [2] 5.01 µM and 794 nM
inactive: activity change, negative = inhibition [1] -2.57% | activity change, negative = inhibition [3] -13% | activity, negative = inhibition [4] 0.247% | Potency [5] > 46 µM | Potency [6] > 46 µM | outcome [7]

N#Cc1cc2nc(O)c(O)nc2cc1[N+](=O)[O-]
inactive: activity change, negative = inhibition [1] -1.83% | activity change, negative = inhibition [3] 10.2% | activity, negative = inhibition [4] -26.5% | Potency [5] > 46 µM | Potency [6] > 46 µM | outcome [7]
inactive and 39.8 µM (active): Potency [2]

O=c1ccc2c(OCCCCc3ccccc3)c3ccoc3cc2o1
active: Potency [2] 0.501 µM
inactive: activity change, negative = inhibition [1] -12.4% | activity change, negative = inhibition [3] -20.3% | activity, negative = inhibition [4] 3.59% | Potency [5] > 46 µM | Potency [6] > 46 µM

NC(N)=[N+]1CCc2ccccc2C1
inactive: activity change, negative = inhibition [1] -5.39% | Potency [2] | activity change, negative = inhibition [3] 1.51% | activity, negative = inhibition [4] 19.1% | Potency [5] > 46 µM | Potency [6] > 46 µM

NCCCCN
inactive: activity change, negative = inhibition [1] 15.3% | Potency [2] | activity change, negative = inhibition [3] -2.09% | activity, negative = inhibition [4] -10.8% | Potency [5] > 46 µM

C[C@H](O)C(=O)C1=Nc2c(nc(N)[nH]c2=O)NC1
inactive: activity change, negative = inhibition [1] 12.2% | Potency [2] | activity change, negative = inhibition [3] -2.7% | activity, negative = inhibition [4] -2.31% | Potency [5] > 46 µM | Potency [6] > 46 µM | outcome [7]

N[C@H](C(=O)O)c1cc(O)cc(O)c1
inactive: activity change, negative = inhibition [1] 7.53% | activity change, negative = inhibition [3] -1.35% | activity, negative = inhibition [4] 9.71% | Potency [5] > 46 µM | Potency [6] > 46 µM | outcome [7]
inactive and 31.6 µM (active): Potency [2]

COc1ccc(CCN(C)CCc2ccc(OC)c(OC)c2)cc1OC
inactive: activity change, negative = inhibition [1] 10.7% | Potency [2] | activity change, negative = inhibition [3] -20.2% | activity, negative = inhibition [4] -14.4% | Potency [5] > 46 µM | Potency [6] > 46 µM | outcome [7]

NC/C=C\C(=O)O
inactive: activity change, negative = inhibition [1] 2.58% and 1.13% | Potency [2] | activity change, negative = inhibition [3] 4.38% and -3.77% | activity, negative = inhibition [4] 22.6% and 7.43% | Potency [5] > 46 µM | Potency [6] > 46 µM | outcome [7]

[Li+]
inactive: activity change, negative = inhibition [1] 3.61% | Potency [2] | activity change, negative = inhibition [3] 1.3% | activity, negative = inhibition [4] -7.38% | Potency [5] > 46 µM | Potency [6] > 46 µM | outcome [7]

CSC(=N)N
inactive: activity change, negative = inhibition [1] -0.186% | Potency [2] | activity change, negative = inhibition [3] 4.79% | activity, negative = inhibition [4] -2.27%

O=c1cc(-c2ccccc2)[nH]c2nc(Cl)ccc12
inactive: activity change, negative = inhibition [1] -2.89% | activity change, negative = inhibition [3] -13% | activity, negative = inhibition [4] -25.2% | Potency [5] > 46 µM | Potency [6] > 46 µM | outcome [7]
active: Potency [2] 0.398 µM

CNc1cc(NS(=O)(=O)c2ccc(N)cc2)nc(NC)n1
inactive: activity change, negative = inhibition [1] 4.35% | Potency [2] | activity change, negative = inhibition [3] 3.2% | activity, negative = inhibition [4] 13.2% | Potency [5] > 46 µM | Potency [6] > 46 µM

Cn1c(=O)c2[nH]c(-c3ccc(S(=O)(=O)O)cc3)nc2n(C)c1=O
inactive: activity change, negative = inhibition [1] 8.6% | Potency [2] | activity change, negative = inhibition [3] 8.07% | activity, negative = inhibition [4] 18% | Potency [5] > 46 µM | Potency [6] > 46 µM | outcome [7]

Nn1nnc2ccccc21
inactive: activity change, negative = inhibition [1] 1.19% | activity change, negative = inhibition [3] 4.59% | activity, negative = inhibition [4] 9.14% | Potency [5] > 46 µM | Potency [6] > 46 µM | outcome [7]
active: Potency [2] 12.6 µM

S=C(S)N1CCCC1
active: Potency [2] 31.6 µM and 12.6 µM
inactive: activity change, negative = inhibition [1] 12.8% | activity change, negative = inhibition [3] -9.46% | activity, negative = inhibition [4] 7.91% | Potency [5] > 46 µM | Potency [6] > 46 µM | outcome [7]
